Assay results as given in PubChem BioAssay AID493185 (National Center for Advancing Translational Sciences (NCATS), 2011).
A number with no mark means an inactive call. Calls come from the whole dose curve; as a rule, active = well fitted activation curve with a large enough effect; inconclusive = small, poorly fitted or top-dose-only effect; inactive = no such curve, though single readings can be large or run the other way.

Assay: Counterscreen for Identifying a Potential Treatment of Ataxia-Telangiectasia: Hit Validation; note: 0% is about no effect
Details: cell-free AlphaLISA/AlphaScreen artifact counterscreen, PBS only, no cells; series mostly up to 76.9 µM; activation: at the top concentration
In short: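 Cell-free AlphaLISA counterscreen: compounds (up to 76.7 uM final) in PBS with detection mix of anti-pKAP1 and anti-KAP1 antibodies on donor/acceptor beads plus lysis buffer, incubated 6 hr at 25C before AlphaScreen read.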

Compound	activation [%]
O=S(=O)(C/C(=C/CO)S(=O)(=O)c1ccccc1)c1ccccc1	-12.8
O=C(CCCC(=O)N1CCCC1)N1CCCC1	-23.8
COc1ccc(CCNC2=NCCS2)cc1OC	2.46
COc1cccc(CNCc2ccc(OC)c3ccccc23)c1OC	0.752
COc1ccc(C(CNC(=O)C(Cc2ccccc2)NC(N)=O)N(C)C)cc1 (stereo not given)	7.52
Cc1ccc(C(C)C)c(OCCN2CCc3ccccc3C2)c1	39.2
C/C(CCC1CC(C)OC1=O)=N\NC(N)=S (stereo not given)	-7.52
COc1cc(C(=O)NCCC(=O)NCCCN2CCCCC2)cc(OC)c1OC	19.2
O=C(CN1C(=O)c2cccc([N+](=O)[O-])c2C1=O)NCc1ccccc1	8.27
CCOC(=O)N1CCN(c2nc(N(c3ccccc3)c3ccccc3)nc(-n3ccnc3)n2)CC1	-3.76
COc1ccccc1-n1c(SCC(N)=O)nc2sc3c(c2c1=O)CCC3	-8.27
COC(=O)CCc1c(C)c(C(=O)c2cc(OC)c(OC)c(OC)c2)c2ccccn12	5.74
O=C(c1nn2c(C(F)(F)F)cc(-c3ccc(F)cc3)nc2c1Cl)N1CCOCC1	2.26
C=CCC(CC)C(=O)NC(=O)N1CCCc2ccccc21 (stereo not given)	-6.15
CCNC(=S)N(Cc1cc2cccc(C)c2[nH]c1=O)C1CCCC1	0
Cc1ccc2c(c1)C(c1ccccc1)N(C(=O)CC(C)C)CC(=O)N2 (stereo not given)	13.5
CC(C)OP(=O)(OC(C)C)C(O)c1ccc(N(C)C)cc1 (stereo not given)	-11.5
CCS(=O)(=O)N1Cc2ccccc2CC1C(=O)Nc1cccc(OC)c1 (stereo not given)	-15.4
Cc1nn(C)c(Cl)c1CN1CCN(C2CCCC2)C(CCO)C1 (stereo not given)	-13.5
CCOC(=O)c1ccccc1NC(=O)c1ccc2nc[nH]c2c1	-1.54

Compound	activation [%]
NC(=O)c1cc2ccccc2o/c1=N/NC(=O)c1cccc(F)c1	-3.76
COc1ccc(-c2nn(C)c(=O)[nH]2)cc1	6.56
COC(=O)c1ccc2[nH]c3cccc(/C(=C/c4ccccc4)c4ccccc4)c3c2c1	4.92
CCOC(=O)c1ccc(-n2c(C)nc3ccc(Br)cc3c2=O)cc1	-26.9
CCOc1ccc(NC2=NCC(=O)N2Cc2cccs2)cc1	0
COc1ccccc1C(=O)NC(=O)Nc1cccc(Cl)c1	1.64
S=c1[nH]nc(Cn2c(-c3ccccn3)nc3ccccc32)n1-c1ccc2c(c1)OCCO2	-6.15
COc1ccccc1N1CN(CCc2ccccc2)CNC1=S	-36.2
CCOC(=O)c1c(CSc2ccsc2)n(C)c2cc(Br)c(O)c(CN(C)C)c12	-23.8
CCc1ccc(NC(=O)N[C@H](C(=O)O)C(C)CC)cc1 (stereo not given in full)	-7.69
FC(F)(F)c1cccc(OCC2CNC(=S)O2)c1 (stereo not given)	-12.3
Cn1cc(S(=O)(=O)Nc2ccc(OC(F)(F)F)cc2)c(=O)n(C)c1=O	-11.5
O=C(O)c1ccc(C2Nc3ccccc3C(=O)N2Cc2ccccc2)cc1 (stereo not given)	27.8
COc1ccc(Cl)cc1NC(=O)C[n+]1cccc(C)c1	9.02
COc1ccc(CNC(=O)COc2cccnc2[N+](=O)[O-])cc1OC	-7.52
CC(=O)Nc1ccc(NC(=O)CSc2nnnn2-c2ccc(F)cc2)cc1	2.26
CSc1nc2ccccc2nc1N(C)S(=O)(=O)c1ccc(C)cc1	19.5
O=C(CCCn1nnnc1CN1CCOCC1)N1CCC(c2ccc(F)cc2)C1 (stereo not given)	-2.46
O=C(COc1ccccc1Cl)NCCCNC(=O)c1cnccn1	-27.7
COc1ccccc1S(=O)(=O)Nc1ccc(-c2nnc3n2CCCCC3)cc1	-2.46
